These results are taken from ChEMBL document CHEMBL3988442, “University of Dundee, Small-Polar-MMV Screening Library” (2021).

For some of these results: Potency and affinity values are given separately.

What all share (parameters): scale not given: direction of the effect not stated beside the values
Test [1] addresses Protein translocase subunit SecA (Escherichia coli (strain K12)) (UniProt P10408). Briefly: Assay to Identify E. coli SecA ATPase Inhibitors. The note with it: 30 µM. The format is functional.
For test [2], the target named is T1, Ubiquitin-activating enzyme e1, putative (Leishmania donovani (strain BPK282A1)) (UniProt E9BSI1).
T1 sequence (whole entry): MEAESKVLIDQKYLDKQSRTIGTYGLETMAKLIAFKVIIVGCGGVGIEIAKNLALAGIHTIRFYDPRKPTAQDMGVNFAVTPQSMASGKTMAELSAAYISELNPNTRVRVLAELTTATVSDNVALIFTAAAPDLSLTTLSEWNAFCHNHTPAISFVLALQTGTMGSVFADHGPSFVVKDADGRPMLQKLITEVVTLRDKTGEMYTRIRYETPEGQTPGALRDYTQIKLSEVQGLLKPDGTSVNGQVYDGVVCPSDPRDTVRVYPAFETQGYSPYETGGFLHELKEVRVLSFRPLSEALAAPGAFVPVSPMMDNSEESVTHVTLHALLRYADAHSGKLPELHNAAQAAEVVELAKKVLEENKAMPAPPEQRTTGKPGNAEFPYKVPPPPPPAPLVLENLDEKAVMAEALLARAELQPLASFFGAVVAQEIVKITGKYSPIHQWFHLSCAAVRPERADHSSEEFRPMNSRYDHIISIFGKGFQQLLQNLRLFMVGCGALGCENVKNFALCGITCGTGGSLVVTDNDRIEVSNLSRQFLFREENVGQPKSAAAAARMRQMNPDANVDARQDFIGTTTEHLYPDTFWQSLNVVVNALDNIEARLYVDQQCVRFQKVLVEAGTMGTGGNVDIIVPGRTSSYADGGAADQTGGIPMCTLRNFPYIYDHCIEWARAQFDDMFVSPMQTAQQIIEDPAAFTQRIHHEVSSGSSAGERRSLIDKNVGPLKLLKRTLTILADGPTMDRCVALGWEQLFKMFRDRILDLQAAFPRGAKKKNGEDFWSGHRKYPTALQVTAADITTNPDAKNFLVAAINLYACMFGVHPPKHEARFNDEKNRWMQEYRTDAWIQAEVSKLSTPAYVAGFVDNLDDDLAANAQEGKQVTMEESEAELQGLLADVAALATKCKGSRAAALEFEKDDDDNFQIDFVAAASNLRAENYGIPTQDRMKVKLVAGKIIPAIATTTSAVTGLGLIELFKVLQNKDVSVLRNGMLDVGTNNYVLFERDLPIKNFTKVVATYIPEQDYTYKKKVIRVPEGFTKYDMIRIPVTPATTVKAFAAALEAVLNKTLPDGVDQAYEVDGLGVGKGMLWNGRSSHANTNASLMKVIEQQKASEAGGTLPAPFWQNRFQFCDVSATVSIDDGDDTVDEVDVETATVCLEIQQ
Description: Leishmania donovani Ubiquitin Activating Enzyme (LdE1). The format is functional. The note with it: 30 µM.

The target of test [3] is AMP-activated protein kinase, AMPK (Homo sapiens) (UniProt P54646+O43741+P54619+Q9UGJ0+Q9Y478+Q13131+Q9UGI9). Briefly: AMP-dependent Kinase enzyme assay. An in vitro enzyme assay that detects ADP turnover that is directly proportional to AMPK activity. This uses naive AMPK that is activated during the assay with MK-8722. The note with it: 30 µM. The format is functional.

Test [4] has as its target Sialic acid-binding Ig-like lectin 9 (Homo sapiens) (UniProt Q9Y336). Briefly: Hs-Siglec9 ALPHAscreen SOP 20170721. The note with it: 10 µM.
The subject of the next test is Trypanosoma cruzi. Description: Trypanosoma cruzi phosphomannomutase and mannose-1-phosphate guanylyltransferase assay. The format is functional. The note with it: 10 µM.
Test [5] has as its target T2, Arginase-2, mitochondrial (Homo sapiens) (UniProt P78540).
T2 sequence (whole entry): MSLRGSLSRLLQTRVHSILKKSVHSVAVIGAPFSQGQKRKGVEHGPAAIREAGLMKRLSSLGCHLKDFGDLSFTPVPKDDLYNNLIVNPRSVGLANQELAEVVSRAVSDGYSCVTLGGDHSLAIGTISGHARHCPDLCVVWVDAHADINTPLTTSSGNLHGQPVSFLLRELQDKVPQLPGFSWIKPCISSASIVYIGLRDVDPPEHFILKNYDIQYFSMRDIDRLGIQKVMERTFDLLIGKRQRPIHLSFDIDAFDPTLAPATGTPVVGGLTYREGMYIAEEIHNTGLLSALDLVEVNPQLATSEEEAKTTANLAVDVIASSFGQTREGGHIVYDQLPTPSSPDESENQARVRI
Briefly: in vitro enzyme assay to detect the production of urea directly proportional to the activity of Arginase II. Note: in the data most compounds retested in dose-response had high values. The note with it: 33.3 µM. The format is functional.

Test [6] concerns the target T3, Proteasome subunit beta (Trypanosoma cruzi) (UniProt O96673).
T3 sequence (whole entry): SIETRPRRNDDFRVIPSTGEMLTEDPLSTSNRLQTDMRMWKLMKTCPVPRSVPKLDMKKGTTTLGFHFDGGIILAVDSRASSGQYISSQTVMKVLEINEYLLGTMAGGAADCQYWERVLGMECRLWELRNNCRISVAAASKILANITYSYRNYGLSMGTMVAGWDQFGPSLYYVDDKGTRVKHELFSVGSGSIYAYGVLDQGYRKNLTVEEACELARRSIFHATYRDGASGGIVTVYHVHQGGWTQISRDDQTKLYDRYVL
Description: Trypanosoma cruzi proteasome chymotrypsin-like activity (TcProtChymo) assay. Note: in the data most compounds retested in dose-response had high values. The note with it: 9.37 µM. The format is functional.

For another test, the species on record is Homo sapiens. Briefly: To identify inhibition of the IFN signalling (Jak-Stat) pathway via expression of an eGFP reporter gene under the control of an IFN-stimulated response element (ISRE) containing MxA promoter. The format is functional. The note with it: 30 µM. In general terms: In a reporter assay the amount or activity of a reporter protein is the signal.

The target in test [7] is T4, Tyrosyl-tRNA synthetase, putative (Trypanosoma cruzi (strain CL Brener)) (UniProt Q4DSP6).
T4 sequence (whole entry): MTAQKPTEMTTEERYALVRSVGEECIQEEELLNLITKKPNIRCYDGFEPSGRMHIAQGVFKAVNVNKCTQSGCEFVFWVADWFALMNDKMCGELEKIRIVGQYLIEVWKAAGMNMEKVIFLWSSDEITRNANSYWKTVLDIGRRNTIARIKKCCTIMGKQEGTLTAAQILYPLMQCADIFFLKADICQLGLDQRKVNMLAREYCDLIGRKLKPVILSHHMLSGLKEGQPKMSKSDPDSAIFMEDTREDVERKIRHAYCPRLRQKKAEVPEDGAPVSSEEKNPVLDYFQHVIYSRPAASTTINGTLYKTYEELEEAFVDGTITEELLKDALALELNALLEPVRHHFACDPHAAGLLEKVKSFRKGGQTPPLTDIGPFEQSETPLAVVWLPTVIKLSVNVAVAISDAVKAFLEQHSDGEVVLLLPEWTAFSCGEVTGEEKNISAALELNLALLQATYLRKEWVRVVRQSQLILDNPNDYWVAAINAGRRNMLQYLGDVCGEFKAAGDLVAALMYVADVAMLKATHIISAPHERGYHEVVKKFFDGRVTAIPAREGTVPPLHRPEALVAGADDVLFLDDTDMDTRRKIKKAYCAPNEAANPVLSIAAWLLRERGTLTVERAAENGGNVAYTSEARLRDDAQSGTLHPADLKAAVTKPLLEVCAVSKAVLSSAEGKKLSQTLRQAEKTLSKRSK
Description: Trypanosoma cruzi tyrosyl tRNA synthetase (TcYRS) _High Tyrosine SOP. Note: in the data most compounds retested in dose-response had high values. The format is functional. The note with it: 30 µM.

For test [8], the target named is T4, Tyrosyl-tRNA synthetase, putative (Trypanosoma cruzi (strain CL Brener)). Description: Trypanosoma cruzi tyrosyl tRNA synthetase (TcYRS) SOP. The format is functional. The note with it: 30 µM.
Test [9] concerns the target Chromo domain-containing protein 1 (Saccharomyces cerevisiae (strain ATCC 204508 / S288c) (Baker's yeast)) (UniProt P32657). Briefly: ScCHD-1 Enzyme Inhibition Assay. Note: in the data most compounds retested in dose-response had high values. The note with it: 30 µM. The format is functional.

Chain of Protein translocase subunit SecA (Escherichia coli (strain K12)) (P10408 whole entry): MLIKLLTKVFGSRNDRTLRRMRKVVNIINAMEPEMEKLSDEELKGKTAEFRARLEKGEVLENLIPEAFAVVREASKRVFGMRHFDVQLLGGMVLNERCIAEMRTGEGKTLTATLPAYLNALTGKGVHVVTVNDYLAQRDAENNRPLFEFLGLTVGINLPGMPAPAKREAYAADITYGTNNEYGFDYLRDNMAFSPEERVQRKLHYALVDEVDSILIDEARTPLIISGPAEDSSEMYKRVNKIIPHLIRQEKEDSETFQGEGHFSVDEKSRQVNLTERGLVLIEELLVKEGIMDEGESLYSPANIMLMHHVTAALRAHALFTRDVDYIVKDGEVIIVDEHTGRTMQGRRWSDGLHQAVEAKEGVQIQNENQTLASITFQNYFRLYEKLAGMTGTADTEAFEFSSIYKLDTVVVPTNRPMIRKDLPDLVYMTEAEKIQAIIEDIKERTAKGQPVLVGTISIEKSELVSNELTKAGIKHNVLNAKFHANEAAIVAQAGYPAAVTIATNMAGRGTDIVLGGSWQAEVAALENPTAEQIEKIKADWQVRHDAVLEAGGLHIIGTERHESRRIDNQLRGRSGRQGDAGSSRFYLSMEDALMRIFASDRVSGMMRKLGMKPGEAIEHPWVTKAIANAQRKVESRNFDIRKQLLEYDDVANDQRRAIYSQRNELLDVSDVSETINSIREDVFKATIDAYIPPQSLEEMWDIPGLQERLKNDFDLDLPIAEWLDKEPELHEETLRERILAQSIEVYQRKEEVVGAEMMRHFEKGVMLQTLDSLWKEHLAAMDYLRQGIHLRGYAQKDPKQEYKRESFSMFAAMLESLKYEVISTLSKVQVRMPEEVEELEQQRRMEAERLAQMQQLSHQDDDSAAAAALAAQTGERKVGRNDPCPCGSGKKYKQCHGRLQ
Chain of Chromo domain-containing protein 1 (Saccharomyces cerevisiae (strain ATCC 204508 / S288c) (Baker's yeast)) (P32657 whole entry, the tested form may be a part): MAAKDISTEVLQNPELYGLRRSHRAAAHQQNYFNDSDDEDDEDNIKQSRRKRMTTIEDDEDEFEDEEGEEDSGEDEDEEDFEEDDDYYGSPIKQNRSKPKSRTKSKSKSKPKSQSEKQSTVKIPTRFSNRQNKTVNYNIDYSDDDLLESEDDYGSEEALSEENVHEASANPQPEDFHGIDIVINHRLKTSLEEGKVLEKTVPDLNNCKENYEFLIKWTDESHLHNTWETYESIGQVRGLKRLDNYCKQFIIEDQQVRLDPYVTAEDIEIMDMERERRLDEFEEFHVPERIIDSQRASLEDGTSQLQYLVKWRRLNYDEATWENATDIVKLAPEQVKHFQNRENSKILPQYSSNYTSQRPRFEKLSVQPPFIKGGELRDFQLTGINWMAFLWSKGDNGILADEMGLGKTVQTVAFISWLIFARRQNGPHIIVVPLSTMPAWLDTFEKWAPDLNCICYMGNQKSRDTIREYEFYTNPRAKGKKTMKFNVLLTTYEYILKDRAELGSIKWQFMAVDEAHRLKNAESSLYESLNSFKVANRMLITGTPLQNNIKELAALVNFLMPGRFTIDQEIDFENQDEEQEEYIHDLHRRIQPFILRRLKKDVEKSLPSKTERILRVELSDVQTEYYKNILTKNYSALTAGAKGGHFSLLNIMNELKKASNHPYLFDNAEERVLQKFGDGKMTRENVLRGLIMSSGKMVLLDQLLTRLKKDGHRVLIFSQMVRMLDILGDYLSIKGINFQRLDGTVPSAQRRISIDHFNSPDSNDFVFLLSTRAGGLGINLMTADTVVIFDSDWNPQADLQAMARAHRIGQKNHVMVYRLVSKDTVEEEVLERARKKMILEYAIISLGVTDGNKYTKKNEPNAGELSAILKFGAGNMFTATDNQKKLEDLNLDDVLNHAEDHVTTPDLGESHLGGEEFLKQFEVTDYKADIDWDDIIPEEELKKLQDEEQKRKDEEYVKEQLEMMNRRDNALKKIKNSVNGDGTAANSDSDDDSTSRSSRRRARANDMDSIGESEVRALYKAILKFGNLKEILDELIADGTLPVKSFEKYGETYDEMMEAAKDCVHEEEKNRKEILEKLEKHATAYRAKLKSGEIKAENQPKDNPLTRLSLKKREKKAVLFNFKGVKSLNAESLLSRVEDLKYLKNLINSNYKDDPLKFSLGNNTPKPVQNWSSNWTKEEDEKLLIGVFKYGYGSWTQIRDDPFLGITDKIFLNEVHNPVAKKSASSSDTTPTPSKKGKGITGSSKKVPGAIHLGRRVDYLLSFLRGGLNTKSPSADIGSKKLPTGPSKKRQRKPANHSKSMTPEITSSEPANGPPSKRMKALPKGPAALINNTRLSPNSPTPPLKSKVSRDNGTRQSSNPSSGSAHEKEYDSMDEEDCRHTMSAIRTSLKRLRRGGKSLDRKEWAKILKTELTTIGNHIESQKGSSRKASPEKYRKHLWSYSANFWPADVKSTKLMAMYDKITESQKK
Chain of Sialic acid-binding Ig-like lectin 9 (Homo sapiens) (Q9Y336 whole entry): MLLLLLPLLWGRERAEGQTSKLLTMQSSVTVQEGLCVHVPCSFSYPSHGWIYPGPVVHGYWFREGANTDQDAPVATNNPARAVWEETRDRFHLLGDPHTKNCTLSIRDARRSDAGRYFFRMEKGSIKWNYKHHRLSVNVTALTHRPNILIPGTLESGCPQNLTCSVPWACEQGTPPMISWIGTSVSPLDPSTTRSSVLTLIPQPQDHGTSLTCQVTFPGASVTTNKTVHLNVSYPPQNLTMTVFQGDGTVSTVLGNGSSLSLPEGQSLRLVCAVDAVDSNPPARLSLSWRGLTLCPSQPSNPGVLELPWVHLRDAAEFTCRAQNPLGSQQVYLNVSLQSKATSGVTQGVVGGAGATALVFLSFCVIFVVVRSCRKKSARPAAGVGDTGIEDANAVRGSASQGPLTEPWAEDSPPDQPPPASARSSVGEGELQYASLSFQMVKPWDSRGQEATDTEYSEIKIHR

Take `CCC(=O)N1CCc2nc3cc(OC)c(OC)cc3c(=O)n2CC1`: the Percent Effect in test [1] is -8.64%; in [2], 9.46%; in [3] it was -6.48%; in test [4] it was 12.5%; in the test with Trypanosoma cruzi, 5.34%; in test [5], -1.62%. The Percent Effect in [6] was 8.58%; in the test filed under Homo sapiens, 6.53%; in test [7] it was 2.15%; in test [8] it was 11.7%; in test [9] it was -28.2%.

Turning to `Cc1cccc(NC(=O)[C@@H]2CCCN2CC(=O)N2CCCCCC2)n1`, the Percent Effect was -4.79% in test [1]; 16% in [2]; -8.35% in [3]; 23.6% in test [4]; 5.75% in the test with Trypanosoma cruzi; 34.4% in [5]. Besides, the Percent Effect in test [6] is 14.8%; in the test listed under Homo sapiens, -1.75%; in test [7] it was 4.92%; in test [8], 16.1%; in test [9], -6.64%.

For `CCn1cc(CN2CCCn3nc(CNC(=O)C4CCC4)cc3C2)cn1`, the Percent Effect was -2.37% in test [1]; 10.4% in test [2]; 0.185% in test [3]; 10.6% in [4]; 4.42% in the test with Trypanosoma cruzi; -6.9% in test [5]. Further, the Percent Effect was 18.5% in [6]; -4.18% in the test listed under Homo sapiens; 6.45% in test [7]; 13.6% in [8]; -3.28% in test [9].

Regarding `CN1N=C(C(=O)N(Cc2ccco2)C2CC2)CCC1=O`, the Percent Effect was -3.94% in test [1]; 0% in [2]; 7.53% in [3]; 0.679% in test [4]; 1.46% with Trypanosoma cruzi; -1.18% in [5]. Further, the Percent Effect in test [6] was 9.49%; in the test filed under Homo sapiens, 4.75%; in test [7] it was 4.25%; in test [8], 5.2%; in test [9], 8.43%.

Consider `N#Cc1c(F)cccc1N1CCN(S(=O)(=O)c2cccs2)CC1`, for which the Percent Effect in [1] is -2.74%; in test [2], -8.22%; in test [3], 3.3%; in test [4], 3.95%; in the test with Trypanosoma cruzi it was 3.33%; in test [5], 13.2%. Besides, the Percent Effect in [6] was 8.16%; in the test filed under Homo sapiens, 55.5%; in [7], -38.7%; in test [8], -52.5%; in [9], 48.5%.

On to `COc1ccc(CCC(=O)Nc2cccnc2N2CCCC2)cc1Br`, for which the Percent Effect is -6.14% in [1]; 8.11% in test [2]; -7.1% in test [3]; 0.341% in test [4]; -5.57% with Trypanosoma cruzi; 2.81% in test [5]. For the same molecule, the Percent Effect was 3.42% in test [6]; 13.8% in the test filed under Homo sapiens; 5.42% in test [7]; 6.17% in [8]; -2.84% in test [9].

Consider `COc1ccc(C2=CCN(C(=O)CN(C)CC(N)=O)CC2)cc1`, for which the Percent Effect in test [1] is -1.62%; in test [2] it was 5.06%; in test [3], 0.216%; in test [4], -0.305%; in the test on Trypanosoma cruzi, -19.4%; in test [5] it was 6.46%. In addition, the Percent Effect is 9.42% in [6]; 16.9% in the test listed under Homo sapiens; 3.45% in test [7]; 8.86% in test [8]; -6.22% in [9].

Consider `CCC1=N[C@@]2(CC[C@@H]3CN(C(=O)NC(C)C)C[C@@H]32)C(=O)N1C`, for which the Percent Effect in test [1] is -5.93%; in test [2], 18.9%; in test [3] it was -5.97%; in test [4] it was 2.32%; with Trypanosoma cruzi, 3.12%; in [5], 2.92%. Moreover, the Percent Effect in test [6] was 10.9%; in the test filed under Homo sapiens, 1.5%; in test [7] it was 3.96%; in test [8], 18.3%; in test [9], -6.51%.
